# Results published in PubChem BioAssay (Tox21).
# Inconclusive results are not listed. Activity calls are given as the source filed them. Calls follow the shape of the dose curve; as a rule, active = well fitted cell-killing curve with a large enough effect in the repeat runs; inconclusive = weak or mixed curves; inactive = flat fitted curve, though single readings scatter.
# Test: qHTS assay to identify small molecule antagonists of the estrogen related receptor (ERR) signaling pathway from Tox21 library - cell viability counter screen (AID 1224834); also: nearly all actives have a fitted effect of over 30% in size
# Conditions: ERR reporter cells viability, CellTiter-Fluor, 17.5 h; series mostly up to 92.4 µM; viability change, negative = cytotoxic: at the top concentration
# From the text: National Center for Advancing Translational Sciences [NCATS]
# NIH Chemical Genomics Center [NCGC]
# U.S. Environmental Protection Agency [EPA]
# National Institutes of Environmental Health Sciences [NIEHS]
# National Toxicology Program [NTP]
# U.S. Food and Drug Administration [FDA]
# Estrogen related receptors (ERRs), the first orphan nuclear receptors discovered, play an important role in the control of cellular energy metabolism. ERRs are required for high-energy production in response to the environmental challenges. ERR-alpha was also identified as an adverse marker for breast cancer progression; ERR-alpha-positive tumors have a poor prognosis. To screen and to identify environmental compounds that perturb the ERR signaling pathways could provide valuable information for potential therapeutic or preventive measures in the treatment of metabolic disease. To differentiate true ERR antagonists or agonist from cytotoxic substances, the assay is multiplexed with cell viability assay.
# Tox21 Assay Protocol Summary:
# The ERR cells were dispensed at 2,000 cells/5 ul/well in 1536-well white plates using a Multidrop dispenser. After the assay plates were incubated at a 37 C/5% CO2 incubator for 6 hours, 23 nL of compounds dissolved in DMSO, positive and negative controls or DMSO only was transferred to the assay plate by a pin tool. The plates were incubated at 37 C for 17.5 hours. 1 ul/well of CellTiter-Fluor reagent was added into the assay plates using a Flying Reagent Dispenser. After 30-minute incubation at 37 C/5% CO2, the fluorescence intensity in the plates was measured using a ViewLux plate reader.
# % is scaled to controls: 0 for no effect and ±100 for the full control effect; potency is read from the fitted curve at half-maximal effect.
Structure (SMILES),"viability change, negative = cytotoxic",Potency
c1ccc2nccnc2c1,0.122% (inactive),–
COC(=O)[C@@H]1[C@H]2C[C@H]3c4[nH]c5ccccc5c4CCN3C[C@@H]2CC[C@@H]1O,-9.02% [at 42.5 µM] (inactive),–
CC(=O)Nc1ccc(S(=O)(=O)Nc2ccc([N+](=O)[O-])cc2)cc1,–,23.7 µM (active)
Cc1ccc(S(=O)(=O)O)c(C)c1,2.78% (inactive),–
CCCCCCCC/C=C\CCCCCCCC(=O)OCCCC,-0.0583% [at 19 µM] (inactive),–
Cc1cccc2nccnc12,1.85% (inactive),–
CN=C(NC#N)Nc1ccc(C2=NNC(=O)CC2C)cc1 (stereo not given),5.7% [at 42.5 µM] (inactive),–
CC(=O)/C=C/C1C(C)=CCC(C)C1(C)C (stereo not given),-0.0138% (inactive),–
C=C(C)C(=O)OCc1ccccc1,0.822% (inactive),–
CCOC(=O)c1ncn2c1CN(C)C(=O)c1cc(F)ccc1-2,1.63% [at 42.5 µM] (inactive),–
Cc1[nH]cnc1-c1ccc(Cl)cc1,0.465% [at 42.5 µM] (inactive),–
C[C@@H](O)[C@H]1C(=O)N2C(C(=O)O)=C(SCCN=CN)C[C@H]12,5.64% [at 42.5 µM] (inactive),–
CCOC(=O)c1ccc(OC(=O)CCCCCN=C(N)N)cc1,1.73% [at 42.5 µM] (inactive),–
CC(C)C[C@H](NC(=O)CNC(=O)[C@H](Cc1ccc(O)cc1)NC(=O)[C@H](CO)NC(=O)[C@H](Cc1c[nH]c2ccccc12)NC(=O)[C@H](Cc1cnc[nH]1)NC(=O)[C@@H]1CCC(=O)N1)C(=O)N[C@@H](CCCN=C(N)N)C(=O)N1CCC[C@H]1C(=O)NCC(N)=O (stereo in doubt),-4.86% [at 42.5 µM] (inactive),–
ClCCCl,0.315% (inactive),–
O=C(NCCN1CCOCC1)c1ccc(Cl)cc1,3.12% [at 42.5 µM] (inactive),–
COc1cc2c(cc1OC)C(=O)CC2,0.972% [at 42.5 µM] (inactive),–
O=C(CS(=O)Cc1ccco1)NC/C=C\COc1cc(CN2CCCCC2)ccn1 (stereo not given),4.79% [at 42.5 µM] (inactive),–
O=C(CCN1CCN(CCO)CC1)N1c2ccccc2Sc2ccc(C(F)(F)F)cc21,-7.29% [at 42.5 µM] (inactive),–
CCCCNC1CC(C)(C)NC(C)(C)C1,1.95% (inactive),–

Structure (SMILES),"viability change, negative = cytotoxic",Potency
CC(C)CCCCOC(=O)c1ccccc1C(=O)OCCCCC(C)C,-1.87% (inactive),–
Cc1cc(Cl)c(C)cc1Cl,0.572% (inactive),–
NS(=O)(=O)c1cc2c(cc1Cl)CN(C1CCCCC1)C2=O,-1.27% [at 42.5 µM] (inactive),–
Nc1ccc(S(=O)(=O)Nc2ccc(Cl)nn2)cc1,3.65% [at 42.5 µM] (inactive),–
CCC(CC)CO,-0.469% (inactive),–
NCCN1CCOCC1,0.849% (inactive),–
CC(C)=CCOC(=O)c1ccccc1,6% (inactive),–
C=CC(OCC)OCC,-0.122% (inactive),–
CN(C)c1ccc(C=O)cc1,4.69% (inactive),–
CC(C)C(=O)OCc1cccc(OC(=O)[C@@H]2N3C(=O)[C@@H](NC(=O)Cc4ccccc4)[C@H]3SC2(C)C)c1,0.771% [at 42.5 µM] (inactive),–
CCOC(=O)[C@H](CCc1ccccc1)N[C@@H](C)C(=O)N1C(=O)N(C)C[C@H]1C(=O)O,1.46% [at 42.5 µM] (inactive),–
O=C(O)Cc1cn(-c2ccccc2)nc1-c1ccc(Cl)cc1,-5.12% [at 42.5 µM] (inactive),–
O=Cc1ccc(Cl)c(Cl)c1,1.58% (inactive),–
CN1C(C)(C)CCCC1(C)C,-2.17% [at 42.5 µM] (inactive),–
CC(C)NCC(O)COc1cccc2[nH]ccc12 (stereo not given),2% [at 42.5 µM] (inactive),–
CC(S)C(=O)NCC(=O)O (stereo not given),9.5% [at 42.5 µM] (inactive),–
CCCCN,-0.292% [at 42.5 µM] (inactive),–
O=C(NCC(O)CO)c1c(I)c(C(=O)NCC(O)CO)c(I)c(N(CCO)C(=O)CO)c1I (stereo not given),4.66% [at 42.5 µM] (inactive),–
CC1(C)S[C@@H]2[C@H](N=CN3CCCCCC3)C(=O)N2[C@H]1C(=O)O,5.71% [at 42.5 µM] (inactive),–
O=C(O)CCSSCCC(=O)O,1.32% (inactive),–
